Assay results published in PubChem BioAssay AID2314 (National Center for Advancing Translational Sciences (NCATS), 2010).
About 37,000 (12%) of roughly 300,000 compounds were called active. The sample holds actives, similar compounds and a random draw of the others, so the mix is not that of the screen. No stated cut-off is given here; in the data, active means max response mostly above about 13% (no sharp cut-off); inactive means mostly below about 14%.

Assay: Cycloheximide Counterscreen for Small Molecule Inhibitors of Shiga Toxin; further: read at 38.3 µM for the half of the compounds with a filed dose; 0% is about no effect
Conditions: cell reporter, cycloheximide protein synthesis inhibition counterscreen; stronger effect = higher value
In the case of `CCOc1ccc(N(CC)S(=O)(=O)c2cccc3nsnc23)cc1`, the max response is reported as -1.34% (inactive).
For `Cc1nn(C)cc1S(=O)(=O)N1CCN(c2ccc(F)cc2)CC1`, the max response was 11.1% (inactive).
With `O=C(CN1C(=O)COc2ccccc21)NCCN1CCc2ccccc2C1` the max response was 4.27% (inactive).
For `CCOc1ccc(CNC(=O)C2CCCN(c3nnc(C)c4c(C)n(-c5ccccc5)nc34)C2)cc1` (configuration not stated), the max response was -1.93% (inactive).
For `CC(C)(C)c1ccc(OC2=CS(=O)(=O)c3ccccc32)cc1`, the max response was 81.1% (active).
With `[2H]C(CCOS(N)(=O)=O)c1ccccc1` (configuration not stated) the max response was -0.0595% (inactive).
For `O=C(CSc1nnc(CNC(=O)c2ccc(F)cc2)o1)Nc1ccc2c(c1)OCO2`, the max response was -1.02% (inactive).
In the case of `CCOC(=O)c1nnn(-c2nonc2-n2cccc2)c1CN1CCC(C(=O)OCC)CC1`, the max response is reported as -2.67% (inactive).
In the case of `Cc1ccc(C(NC(=O)N2CCCC2)C(Cl)(Cl)Cl)cc1F` (configuration not stated), the max response is reported as 10.7% (inactive).
With `S=c1nc(C23CC4CC(CC(C4)C2)C3)nc2sccn12` the max response was 1.25% (inactive).
In the case of `CCOC(=O)Nc1ccc(NC(=O)OCC)cc1`, the max response is reported as 38.2% (active).
With `Cc1ccc(OCC(=O)Nc2ccc(S(=O)(=O)Nc3ccccn3)cc2)cc1` the max response was 1.04% (inactive).
For `CC(C)C(=O)Nc1ccc2oc(=O)ccc2c1`, the max response was -3.4% (inactive).
With `COc1ccc(C2CC(=O)NC(=O)C2)cc1` the max response was 5.71% (inactive).
In the case of `O=C(Nc1nc(-c2ccc3c(c2)OCO3)cs1)c1ccncc1`, the max response is reported as 21% (active).
For `O=C(Cc1coc2ccc3ccccc3c12)NCc1cccs1`, the max response was 11.8% (active).
With `C/C(=N\NC(=O)NC1CCCCC1)c1ccc(OC(F)F)cc1OC(F)F` the max response was 9.08% (inactive).
In the case of `CC(=O)c1cccc(NC(=O)COc2ccc(S(=O)(=O)N3CCOCC3)cc2)c1`, the max response is reported as 0.879% (inactive).
For `CCCn1c(C)cc(C(=O)COC(=O)c2c(C)nn(-c3ccccc3)c2C)c1C`, the max response was 32.3% (active).
For `CCOC(=O)c1sc2nc(SC)nc(-c3ccccc3)c2c1N`, the max response was -2.15% (inactive).
For `COc1ccc(Nc2nc(Cl)nc(NCc3ccco3)n2)cc1`, the max response was 5.68% (inactive).
For `Cc1nc2ccc(S(=O)(=O)N(C)CC(=O)NC(C)c3ccccc3)cc2s1` (configuration not stated), the max response was -0.483% (inactive).
For `Cc1ccc(C(=O)NCCNS(=O)(=O)c2ccccc2)cc1`, the max response was -4.96% (inactive).
In the case of `CN(C)c1ccnc2sc3c(=O)n(Cc4ccccc4)cnc3c12`, the max response is reported as -5.28% (inactive).
For `COc1ccc(/C=N/S(=O)(=O)c2ccccc2)cc1OC`, the max response was -3.6% (inactive).
In the case of `CN1CN(C)c2ccc([N+](=O)[O-])c3cccc1c23`, the max response is reported as -0.807% (inactive).
With `COc1cc(C(=S)N2CCOCC2)cc(OC)c1OC(=O)c1ccc([N+](=O)[O-])cc1[N+](=O)[O-]` the max response was 3.8% (inactive).
In the case of `O=C(c1ccco1)N1CCN(C(=O)c2ccc(COc3ccc(F)cc3)o2)CC1`, the max response is reported as -1.31% (inactive).
For `COc1ccc(O)c(C(=O)c2cnc3onc(C(C)C)c3c2)c1`, the max response was 26.6% (active).
In the case of `CN1C(=O)c2ccc(C(=O)Nc3ccc(Br)cn3)cc2C1=O`, the max response is reported as 1.67% (inactive).
In the case of `COc1ccc(Cl)cc1NC(=O)CN(C)C(=O)CNC(=O)C12CC3CC(CC(C3)C1)C2`, the max response is reported as 6.85% (inactive).
With `C=CCN1C(=NC(=O)COc2ccccc2)SC2CS(=O)(=O)CC21` (configuration not stated) the max response was -13.1% (inactive).
For `CCn1c(SCC(=O)Nc2ccc(S(=O)(=O)Nc3onc(C)c3C)cc2)nnc1-c1ccccc1`, the max response was 5.03% (inactive).
With `O=S(=O)(NC1CC2CCC1C2)c1ccc(Cl)cc1` (configuration not stated) the max response was -1.85% (inactive).
In the case of `CCN1CCN(C(=O)CN(C)S(=O)(=O)c2ccc(OC)cc2)CC1`, the max response is reported as 4.5% (inactive).
In the case of `O=S(=O)(c1cccc(-c2nnc3n2CCCCC3)c1)N1CCOCC1`, the max response is reported as -0.622% (inactive).
With `CC(NC(=O)Nc1ccc2c(c1)OCO2)c1ccncc1` (configuration not stated) the max response was 11.1% (inactive).
In the case of `CCOC(=O)c1ccc(NC(=O)Cc2cccs2)cc1`, the max response is reported as 33% (active).
For `COC(=O)c1ccc2ccccc2c1OC1OC(CO)C(O)C(O)C1NC(C)=O` (configuration not stated), the max response was 0.801% (inactive).
With `CCc1ccc(NC(=O)Cn2nnc(C(=O)NCc3ccc(OC)cc3)c2N)cc1` the max response was -3.14% (inactive).
In the case of `COCCOC(=O)c1sc(=S)n(CCOC)c1N`, the max response is reported as -1.77% (inactive).
For `COc1ccc(NC(=O)C(=O)NCC(=O)Nc2cccc(C(F)(F)F)c2)cc1`, the max response was -1.93% (inactive).
With `COC(=O)c1cc(CNC(=O)CC(C)c2ccccc2)ccc1OC` (configuration not stated) the max response was 0.629% (inactive).
In the case of `Cc1nonc1NC(=O)c1oc2ccccc2c1C`, the max response is reported as 35.8% (active).
With `O=C(O)c1ccc2c(c1)C(=O)N(c1ccc(/C=C/C(=O)c3ccccc3)cc1)C2=O` the max response was 46.6% (active).
For `Cc1cccc(N2CCN(C(=O)/C=C/c3ccco3)CC2)c1C`, the max response was 15.1% (active).
For `O=c1c2ccccc2nc(/C=C/c2ccc(F)cc2)n1-c1ccccc1O`, the max response was 6.44% (inactive).
With `CN1C/C(=C/c2cccs2)C(=O)/C(=C\c2cccs2)C1` the max response was 35.9% (active).
In the case of `O=C(NCCCn1ccnc1)Nc1ccc(Cl)cc1Cl`, the max response is reported as -6.88% (inactive).
With `Cc1cccc(-c2nc3c(c(SCC(=O)N4CCOCC4)n2)CCCC3)c1` the max response was -3.15% (inactive).
In the case of `COc1cc(CCC(=O)N2CCN(c3ccccc3Cl)CC2)cc(OC)c1OC`, the max response is reported as -5.65% (inactive).
With `Cc1cc(C)cc(OCC(=O)NNC(=O)c2cc3ccccc3oc2=O)c1` the max response was 24.7% (active).
For `COc1cccc(-n2c(=S)sc3c(=O)n(-c4ccccc4C)c(SCC(=O)O)nc32)c1`, the max response was -1.2% (inactive).
In the case of `N#CC(C#N)=CN=c1ccn(Cc2ccc(Cl)cc2Cl)cc1`, the max response is reported as -0.809% (inactive).
For `Nc1nnnn1/N=C/c1cccc(Br)c1`, the max response was -1.37% (inactive).
For `COc1cccc(/C=N/Nc2ncc(C(F)(F)F)cc2Cl)c1O`, the max response was 12.5% (inactive).
In the case of `Cc1n[nH]c(=S)n1/N=C/c1ccc(Br)o1`, the max response is reported as -1.34% (inactive).
In the case of `COc1ccc(S(=O)(=O)c2c[nH]c(=S)[nH]c2=O)cc1Cl`, the max response is reported as -3.71% (inactive).
With `COc1ccc(NC(=O)c2sccc2SCC#N)cc1` the max response was 40% (active).
For `Cc1ccc(N2CC(C(=O)NCCS(=O)(=O)N3CCN(c4ccccc4)CC3)CC2=O)cc1` (configuration not stated), the max response was 1.37% (inactive).
With `O=S(=O)(Nc1cccc(-n2cnnn2)c1)c1cnc(Cl)c(Cl)c1` the max response was 4.36% (inactive).
In the case of `C[C@H](NC(=O)c1nc[nH]c1C(=O)NCC(=O)OC(C)(C)C)C(=O)OCc1ccccc1`, the max response is reported as -0.808% (inactive).
With `COc1ccc(COC(=O)c2n[nH]c3ccccc23)cc1F` the max response was 67% (active).
With `CCN(CC)C(=O)COc1coc(CN2CCN(Cc3ccccc3)CC2)cc1=O` the max response was -3.15% (inactive).
In the case of `COc1cc(C(=O)Nn2c(CC(C)C)nc3ccccc3c2=O)cc(OC)c1OC`, the max response is reported as -3.7% (inactive).
In the case of `CCCCC(=O)Nc1c2c(nn1-c1ccc([N+](=O)[O-])cc1)CS(=O)(=O)C2`, the max response is reported as -4.82% (inactive).
In the case of `O=C(N/N=C/c1ccc(O)c(O)c1)C1c2ccccc2Oc2ccccc21`, the max response is reported as -0.597% (inactive).
In the case of `CCOc1ccc2[nH]c(=O)c(CN(CCCO)S(=O)(=O)c3ccc(F)cc3)cc2c1`, the max response is reported as -6.67% (inactive).
In the case of `COC(=O)C(C)n1cnc2c(nnn2-c2cccc(Cl)c2)c1=O` (configuration not stated), the max response is reported as -1.58% (inactive).
For `COC(=O)c1c(C)[nH]c(C(=O)/C=C/c2ccc(Cl)cc2)c1C`, the max response was 30.8% (active).
For `Cc1ccc2[nH]cc(CCNC(=O)C3CCCCC3)c2c1`, the max response was 0.628% (inactive).
In the case of `O=C(C1CC(=O)N(c2ccc(F)cc2)C1)N1CCN(c2ccccc2)CC1` (configuration not stated), the max response is reported as -1.52% (inactive).
With `CCOC(=O)c1sc(NC(=O)c2sc(C)nc2C)nc1C` the max response was 10.2% (inactive).
In the case of `O=C(CCc1nnc(Cc2ccc3c(c2)OCO3)o1)NCCc1ccccc1Cl`, the max response is reported as 4.94% (inactive).
For `CCOC(=O)C1(Cc2ccccc2C(F)(F)F)CCN(C(=O)c2cc(C)n(C)n2)CC1`, the max response was 31.4% (active).
With `CCOC(=O)N1CCN(C(=O)COc2ccc(Cl)cc2C)CC1` the max response was -3.61% (inactive).
In the case of `COc1ccc2c(c1)c(C(=O)N/N=C/c1cccs1)c(C)n2C`, the max response is reported as -3.51% (inactive).
For `N/C(=N\OC(=O)/C=C/c1ccccc1)c1ccc(Br)cc1`, the max response was 1.02% (inactive).
In the case of `COCCNC(=O)/C(C#N)=C/c1nc(N(C)C)n(-c2ccc(F)cc2)c1Cl`, the max response is reported as 6.45% (inactive).
In the case of `CC(C)(C)OC(=O)NCCCCCC(=O)N/N=C/c1coc2ccccc2c1=O`, the max response is reported as 37.7% (active).
With `CCN1CCN(CCNC(=O)c2ccc(/C=C3/Sc4ccccc4N(Cc4cccc(C)c4)C3=O)cc2)CC1` the max response was -11.9% (inactive).
In the case of `C=CCn1c(-c2sc(-c3ccccc3)nc2C)n[nH]c1=S`, the max response is reported as 1.59% (inactive).
With `Cc1cc(CNC(=O)C2CCC(=O)N(CCc3ccc(Cl)cc3)C2)no1` (configuration not stated) the max response was 0.258% (inactive).
For `CC(=O)Nc1ccc(-c2cn3cccnc3n2)cc1`, the max response was 25.4% (active).
For `CC1(C)Cc2cccc(OCC(=O)NCc3ccccc3)c2O1`, the max response was -11.4% (inactive).
In the case of `O=C(Cc1ccc(F)cc1)NC1CCCC1`, the max response is reported as 5.3% (inactive).
With `Cc1ccccc1NC(=O)NCC1CCN(Cc2cccc(Cl)c2)CC1` the max response was -4.17% (inactive).
With `Fc1ccccc1/C=C1\CCCC2=C1Nc1ncnn1C2c1ccccc1F` (configuration not stated) the max response was -5.33% (inactive).
For `COc1ccc(CCNC(=O)Cc2ccc(C)cc2)cc1OC`, the max response was 0.685% (inactive).
In the case of `O=C1Nc2cc(C(=O)N3CCC(N4CCCCC4)CC3)ccc2S/C1=C\c1ccccc1`, the max response is reported as -5.33% (inactive).
For `Cc1cc(C(C)(C)C)n2nc(C)c(-c3ccccc3)c2n1`, the max response was -2.81% (inactive).
With `COc1ccc(NC(=O)c2cc3nc(-c4ccccc4)cc(C)n3n2)cc1OC` the max response was -3.85% (inactive).
In the case of `Cc1ccc(-c2nn(-c3ccccc3)cc2/C=N/NC(=O)c2ccc3c(c2)OCO3)cc1`, the max response is reported as 16.9% (active).
For `Cc1ccc(NC(=S)N(CCCN2CCCC2)Cc2cccn2Cc2ccc(Cl)cc2)cc1`, the max response was -7.32% (inactive).
With `Cc1ccc(N2C(=O)CC(Sc3ncn[nH]3)C2=O)cc1` (configuration not stated) the max response was -4.4% (inactive).
In the case of `Cc1cc(C)cc(N(CC(=O)NCCSCc2ccco2)S(C)(=O)=O)c1`, the max response is reported as -3.57% (inactive).
With `CC(Sc1nnc2c(n1)C1CCC2(C)C1(C)C)C(=O)Nc1ccccc1` (configuration not stated) the max response was -1.8% (inactive).
